# From PubChem BioAssay (NCATS)
# Results filed as inconclusive are left out. Where a call stands in place of a potency, no number is given. Active and inactive are the calls of the source. Unless noted, the call rests on the fitted dose curve.
# Legend:
# [1] = target: Cytochrome P450 1A2 (Homo sapiens) (UniProt P05177); assay: p450-cyp1a2 (AID 410)
# Summary of the method: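 Human CYP1A2 (20nM) demethylated Luciferin-ME at its Km (100uM) in 100mM KPO4. After 10 min compound preincubation, NADPH regeneration ran the reaction 60 min at room temperature. Luciferin was read by luminescence, normalized to 57 uM furafylline.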
# [2] = target: Glucocorticoid receptor (Homo sapiens) (UniProt P04150); assay: GR-GFP Redistribution (AID 450;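 active means compounds whose dose series gives a full or clear partial fitted curve of increased nuclear translocation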; further: potency means the concentration at half of the fitted maximal effect); settings: U2OS GR-GFP nuclear translocation, laser cytometry, 2 h
# [3] = target: Glucocorticoid receptor (Homo sapiens) (UniProt P04150); assay: GR-EFC Redistribution (AID 451); settings: CHO-K1 GR-EFC translocation, beta-gal luminescence, 2 h; further: potency means the concentration at half of the fitted maximal effect
# Summary of the method: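 Translocation of GR-ED fusion to nuclear EA restores b-gal, read by luminescence after 1 h room-temperature detection. Engineered CHO-K1 biosensor cells, 1,000/well, exposed 2 h at 37 C to titrations up to 46 uM final.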
# [4] = target: Mitogen-activated protein kinase 10 (Mus musculus) (UniProt Q61831); assay: JNK3 AlphaScreen Assay (AID 530; active means well fitted curve in either direction with a large enough effect, not every such curve was filed as active;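 further: kinase came from lysate of stimulated human HepG2 cells; signal reports phosphorylation of biotinylated GST-cJun 1-79 at Ser73 with 10 µM ATP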)
# Summary of the method: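 Room-temperature AlphaScreen kinase assay; pre-activated HepG2 lysate as JNK3 source, biotin-GST-cJun(1-79) substrate, 10 uM ATP, compound 15 min preincubation.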
# [5] = target: 3',5'-cyclic-AMP phosphodiesterase 4B (Homo sapiens) (UniProt Q07343); assay: qHTS Assay for Inhibitors of PDE-IV (AID 607; active means well fitted activation curve with a large enough effect in the main read-out, with a control signal flat, not every such curve was filed as active)
# Summary of the method: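 Live HEK293 cells with a modified cyclic nucleotide-gated (CNG) channel report intracellular cAMP via membrane-potential dye fluorescence (ex 535/em 590 nm). Endogenous PDE-IV was targeted. Compounds were tested at up to 22.9 uM final; RO 20-1724 100 uM served as control.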
# [6] = qHTS Assay for Lipid Storage Modulators (AID 1519); settings: Drosophila S3 cells, BODIPY lipid droplet/cell ratio, laser cytometry, cells loaded with oleic acid
# Summary of the method: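 Cells seeded at 5,000 per well were treated with compounds over a concentration series and loaded with oleic acid (400 uM, as added). Lipid droplet fluorescence (488 nm excitation, 500-530 nm channel) was read by laser-scanning cytometry and normalized to 20 uM Triacsin C.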
# [7] = target: DNA dC->dU-editing enzyme APOBEC-3G (Homo sapiens) (UniProt Q9HC16); assay: qHTS for inhibitors of Vif-A3G interactions: Validation (AID 588379; active means well fitted curve in the direction sought with a large enough effect; an effect the other way counts as inactive or inconclusive)
# Summary of the method: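 HeLa cells stably expressing Vif and A3G-eYFP, 700 cells/well, incubated overnight at 37 deg C, then exposed to compound overnight at 37 deg C. Inhibition of Vif-mediated degradation read as increased yellow fluorescence (Ex 488/Em 500-530) by laser-scanning cytometry.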
# [8] = Primary qHTS for small molecule stabilizers of the endoplasmic reticulum resident proteome: Secreted ER Calcium Modulated Protein (SERCaMP) assay (AID 1508630; active means well fitted curve in the direction sought with a large enough effect; an effect the other way counts as inactive or inconclusive)
# Summary of the method: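 GLuc-SERCaMP-expressing SH-SY5Y cells, pretreated 16 h with compound, are challenged with thapsigargin to empty ER calcium stores; after 4 h, coelenterazine is added directly to the medium and luminescence is imaged.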
# Chain of Glucocorticoid receptor (Homo sapiens) (P04150 whole entry, looked up, the tested form may be a part): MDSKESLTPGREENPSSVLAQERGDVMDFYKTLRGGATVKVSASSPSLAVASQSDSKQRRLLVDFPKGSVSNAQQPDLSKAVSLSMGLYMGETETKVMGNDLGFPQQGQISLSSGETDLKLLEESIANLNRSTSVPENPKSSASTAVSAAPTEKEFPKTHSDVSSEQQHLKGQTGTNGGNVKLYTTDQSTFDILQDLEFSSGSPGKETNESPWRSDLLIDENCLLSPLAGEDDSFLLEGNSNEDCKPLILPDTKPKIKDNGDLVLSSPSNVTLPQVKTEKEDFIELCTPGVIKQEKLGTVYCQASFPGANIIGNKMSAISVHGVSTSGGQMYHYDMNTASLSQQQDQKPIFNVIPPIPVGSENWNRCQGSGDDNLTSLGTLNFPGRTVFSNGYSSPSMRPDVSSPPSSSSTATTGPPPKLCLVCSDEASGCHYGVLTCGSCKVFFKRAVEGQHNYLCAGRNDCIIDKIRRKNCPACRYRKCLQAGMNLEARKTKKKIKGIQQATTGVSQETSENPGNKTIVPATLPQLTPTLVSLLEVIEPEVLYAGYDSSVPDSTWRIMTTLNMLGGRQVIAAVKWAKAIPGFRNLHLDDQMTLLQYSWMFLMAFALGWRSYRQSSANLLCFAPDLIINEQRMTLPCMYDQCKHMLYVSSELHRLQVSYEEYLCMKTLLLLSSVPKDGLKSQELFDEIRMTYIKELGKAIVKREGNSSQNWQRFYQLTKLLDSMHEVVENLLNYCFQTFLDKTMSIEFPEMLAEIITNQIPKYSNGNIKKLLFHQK
# Chain of DNA dC->dU-editing enzyme APOBEC-3G (Homo sapiens) (Q9HC16 whole entry, looked up): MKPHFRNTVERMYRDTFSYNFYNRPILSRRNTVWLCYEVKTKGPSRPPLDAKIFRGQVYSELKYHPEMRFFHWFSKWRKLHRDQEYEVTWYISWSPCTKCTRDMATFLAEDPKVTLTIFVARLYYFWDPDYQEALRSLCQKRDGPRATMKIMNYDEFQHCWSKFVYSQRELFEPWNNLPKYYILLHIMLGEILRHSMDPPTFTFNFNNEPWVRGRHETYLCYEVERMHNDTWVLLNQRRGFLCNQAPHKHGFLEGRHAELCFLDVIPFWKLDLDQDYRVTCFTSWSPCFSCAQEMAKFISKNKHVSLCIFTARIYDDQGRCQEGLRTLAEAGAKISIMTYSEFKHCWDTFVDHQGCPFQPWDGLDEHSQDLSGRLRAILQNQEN
# Chain of Cytochrome P450 1A2 (Homo sapiens) (P05177 whole entry, looked up): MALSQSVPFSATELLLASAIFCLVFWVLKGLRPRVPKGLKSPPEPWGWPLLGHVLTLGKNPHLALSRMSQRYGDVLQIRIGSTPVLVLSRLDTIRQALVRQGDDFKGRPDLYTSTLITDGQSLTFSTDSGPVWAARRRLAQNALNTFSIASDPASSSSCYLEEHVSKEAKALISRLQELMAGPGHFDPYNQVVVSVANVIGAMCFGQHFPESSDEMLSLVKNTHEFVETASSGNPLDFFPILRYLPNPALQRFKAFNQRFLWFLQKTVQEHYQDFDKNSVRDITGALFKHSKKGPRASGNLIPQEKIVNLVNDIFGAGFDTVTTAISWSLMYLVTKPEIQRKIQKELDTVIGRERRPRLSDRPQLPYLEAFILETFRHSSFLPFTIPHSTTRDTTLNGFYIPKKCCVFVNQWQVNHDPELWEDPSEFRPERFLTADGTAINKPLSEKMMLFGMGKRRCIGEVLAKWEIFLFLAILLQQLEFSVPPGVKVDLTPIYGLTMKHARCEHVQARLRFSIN
# Chain of 3',5'-cyclic-AMP phosphodiesterase 4B (Homo sapiens) (Q07343 whole entry, looked up): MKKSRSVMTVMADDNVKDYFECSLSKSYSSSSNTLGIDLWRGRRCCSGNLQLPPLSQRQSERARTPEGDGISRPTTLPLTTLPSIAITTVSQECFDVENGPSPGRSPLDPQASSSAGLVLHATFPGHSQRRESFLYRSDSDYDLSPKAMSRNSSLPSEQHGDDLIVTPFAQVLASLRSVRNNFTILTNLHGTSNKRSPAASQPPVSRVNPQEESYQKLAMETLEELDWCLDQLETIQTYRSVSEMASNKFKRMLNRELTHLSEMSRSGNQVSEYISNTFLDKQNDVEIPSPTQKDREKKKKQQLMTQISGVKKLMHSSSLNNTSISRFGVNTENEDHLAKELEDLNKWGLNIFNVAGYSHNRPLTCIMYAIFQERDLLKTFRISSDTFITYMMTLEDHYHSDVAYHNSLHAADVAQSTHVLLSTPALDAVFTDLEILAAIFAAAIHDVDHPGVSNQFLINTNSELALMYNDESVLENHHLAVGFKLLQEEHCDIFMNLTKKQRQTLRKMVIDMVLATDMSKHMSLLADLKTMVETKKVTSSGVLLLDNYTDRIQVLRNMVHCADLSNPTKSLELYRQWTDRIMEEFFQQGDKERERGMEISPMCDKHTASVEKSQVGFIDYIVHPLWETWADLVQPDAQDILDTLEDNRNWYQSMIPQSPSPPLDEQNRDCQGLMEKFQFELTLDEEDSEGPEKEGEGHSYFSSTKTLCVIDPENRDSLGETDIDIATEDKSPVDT
smiles,measurement,setting,value
CC(=O)N1CC[N+](C)(C)CC1,Potency,[1],inactive
same,Potency,[2],> 46 µM (inactive)
same,Potency,[3],> 46 µM (inactive)
same,outcome,[4],inactive
same,Potency,[5],inactive
same,"activity change, negative = inhibition",[6]; at 57.5 µM (top of the series),2.08% (inactive)
same,max response,[6]; measured here: cell count channel max response,-4.3%
same,max response,[6]; measured here: lipid channel max response,-0.222%
same,Potency,[7],inactive
same,Potency,[8],inactive
